Sampled rows, rich in hits. Any-hit rate of the full collection: about 6.7%.
T cruzi growth: blocks T. cruzi growth in NIH3T3 culture. T. cruzi beta-gal in NIH3T3, GalScreen luminescence, 90 h. inhibition, % at 8.34 µM. 77,000 tested, 5.9% active;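 active = mean inhibition above about 93%, with at least 55% of replicates each passing it, limit read from the data, passing the limit was not always enough; inconclusive = only one of those two conditions holds; inactive = neither condition holds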
Pf Dd2 growth: P. falciparum Dd2 growth inhibition; activity change, % at 10 µM; SYBR Green, 72 h; hits give low values; 94,000 tested, 2.3% active; in the data active = activity change below about -80%; inconclusive = no clear call, values can overlap the other calls
C diff HTS: C. difficile growth inhibition. growth activity, negative = inhibition, % at 16 µg/mL (by protocol). Clostridium difficile clinical isolate growth, OD600, 24 h; hits give low values. 86,000 tested, 0.25% active;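 active = mean growth activity at or below -80% and every replicate also at or below -80%; inconclusive = mean at or below -80% but some replicate above -80%; inactive = mean growth activity above -80%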
Of the large screens only hits and unclear results are named; the others gave an inactive call; ! = not active in a repeat.

C[C@H](CO)N1C[C@H](C)[C@@H](CN(C)S(=O)(=O)c2ccc(F)cc2)Oc2ccc(NS(=O)(=O)c3cn(C)cn3)cc2C1=O	none (no result: C diff HTS)
COCC(=O)N1CCC2(CC1)CN(Cc1cccc(Cl)c1)[C@H](CO)c1[nH]c3cc(OC)ccc3c12	none (no result: T cruzi growth)
COc1ccc2c3c(n(C)c2c1)[C@@H](CO)N(C(C)=O)CC31CCN(C(=O)Nc2ccc(F)cc2)CC1	Pf Dd2 growth -83.3 (no result: T cruzi growth)
C[C@@H]1CN([C@H](C)CO)C(=O)c2cccc(NC(=O)CCCCCC(=O)Nc3ccccc3N)c2O[C@@H]1CN(C)C(=O)Nc1ccc2c(c1)OCO2	Pf Dd2 growth -82 (no result: T cruzi growth)
O=C(C[C@@H]1CC[C@@H]2[C@H](COC[C@H](O)CN2C(=O)Nc2ccc(C(F)(F)F)cc2)O1)NCC1CCCCC1	C diff HTS -101! (no result: T cruzi growth)
Cc1noc(C)c1S(=O)(=O)N(C)C[C@H]1OCCCC[C@@H](C)Oc2ccc(NC(=O)Nc3ccc(F)cc3)cc2C(=O)N([C@@H](C)CO)C[C@@H]1C	Pf Dd2 growth -83
Fc1cccc(-c2ccc([C@@H]3[C@@H]4CN(Cc5nccs5)C[C@H]3N4)cc2)c1	none (no result: T cruzi growth)
COc1ccc(NC(=O)Nc2ccc3c(c2)C(=O)N([C@@H](C)CO)C[C@@H](C)[C@H](CN(C)Cc2ccc(C(F)(F)F)cc2)OCCCC[C@@H](C)O3)cc1	Pf Dd2 growth -85
O=C(C[C@H]1CC[C@H]2[C@@H](COC[C@@H](O)CN2S(=O)(=O)c2cccc(F)c2)O1)Nc1ccc(-c2ccccc2)cc1	none
COc1ccc(-c2ccc3c(c2)[C@H]2[C@H](CCN2C(=O)C2CCOCC2)[C@@H](CO)N3C)cc1	none
COc1cccc(C#Cc2cnc3c(c2)C(=O)N([C@H](C)CO)C[C@H](C)[C@@H](CN(C)C(=O)C2CCOCC2)O3)c1	Pf Dd2 growth -81 (no result: T cruzi growth)
COc1ccccc1S(=O)(=O)N(C)C[C@@H]1Oc2cc(C#CCC(C)C)ccc2S(=O)(=O)N([C@H](C)CO)C[C@@H]1C	Pf Dd2 growth -85!
C[C@@H]1CCCCO[C@@H](CN(C)Cc2ccc(Cl)c(Cl)c2)[C@H](C)CN([C@H](C)CO)C(=O)c2cc(NC(=O)Nc3ccccc3)ccc2O1	Pf Dd2 growth -83
COc1ccc(CN(C)C[C@@H]2Oc3c(NC(=O)Nc4ccc(C(F)(F)F)cc4)cccc3C(=O)N([C@H](C)CO)C[C@@H]2C)cc1	none (no result: T cruzi growth)
C[C@@H]1CN([C@@H](C)CO)C(=O)c2c(c3ccccc3n2C)-c2ccccc2CO[C@@H]1CN(C)Cc1cccc(F)c1	Pf Dd2 growth -86 (no result: T cruzi growth)
COCC(=O)N[C@H]1CC[C@@H](CC(=O)N2CCCCC2)O[C@@H]1CO	none (no result: C diff HTS)
COc1ccc2c3c(n(C)c2c1)[C@@H](CO)N(C(=O)C1CCOCC1)CC31CCN(Cc2cccc(F)c2)CC1	none (no result: T cruzi growth)
C[C@@H]1CN([C@@H](C)CO)C(=O)c2cc(NC(=O)CCCN(C)C)ccc2O[C@@H]1CN(C)CC1CCCCC1	none (no result: T cruzi growth)
C[C@@H]1CCCCO[C@@H](CN(C)S(=O)(=O)c2ccc(Cl)cc2)[C@H](C)CN([C@@H](C)CO)C(=O)c2cc(NC(=O)Nc3ccc(F)cc3)ccc2O1	none
C[C@H](CO)N1C[C@H](C)[C@@H](CN(C)Cc2cccc(F)c2)Oc2cc(-c3cccc(C#N)c3)ccc2S1(=O)=O	none
C[C@@H]1CN([C@@H](C)CO)C(=O)c2cc(NC(=O)Nc3cccc4ccccc34)ccc2O[C@@H](C)CCCCO[C@H]1CN(C)CC1CCCCC1	none
COc1cccc(C(=O)Nc2ccc3c(c2)C(=O)N(C)C[C@@H](OC)[C@@H](C)CN(CCc2ccccc2)[C@@H](C)CO3)c1	none (no result: C diff HTS)
COCC#Cc1ccc2c(c1)O[C@@H](CN(C)Cc1ccccc1F)[C@@H](C)CN([C@H](C)CO)S2(=O)=O	none
COc1ccc2c3c([nH]c2c1)[C@@H](CO)N(Cc1cc(F)ccc1F)CC31CCN(C(C)=O)CC1	Pf Dd2 growth -83 (no result: T cruzi growth)
CCC(=O)N1CC[C@H]2[C@H](CO)Nc3ccc(-c4ccc(F)cc4)cc3[C@H]21	none
C[C@@H]1CN([C@H](C)CO)C(=O)c2cc(NS(=O)(=O)c3cccs3)ccc2O[C@@H](C)CCCCO[C@H]1CN(C)CC1CC1	none (no result: T cruzi growth)
Cc1ccc(-c2ccc3c(c2)O[C@@H](CN(C)C(=O)C2CCC2)[C@@H](C)CN([C@H](C)CO)S3(=O)=O)cc1	none
COCC(=O)N1CC2(C1)CN(Cc1cccc(Cl)c1)[C@H](CO)c1[nH]c3cc(OC)ccc3c12	none (no result: T cruzi growth)
C[C@@H]1CN([C@H](C)CO)S(=O)(=O)c2ccc(C#CCN(C)C)cc2O[C@@H]1CN(C)S(=O)(=O)c1cccc(F)c1	none (no result: T cruzi growth)
C[C@@H]1CN([C@@H](C)CO)C(=O)c2cc(NS(C)(=O)=O)ccc2O[C@@H](C)CCCCO[C@@H]1CN(C)C(=O)Nc1ccc(C(F)(F)F)cc1	none (no result: T cruzi growth)
Fc1ccc(-c2ccc(C3[C@@H]4CN(Cc5cccc(F)c5)C[C@H]3N4)cc2)cc1 (stereo partly drawn)	C diff HTS -99.0 (no result: T cruzi growth)
C[C@@H]1CN([C@@H](C)CO)S(=O)(=O)c2ccc(C3=CCCCC3)cc2O[C@H]1CN(C)S(C)(=O)=O	none
COc1cccc(C#Cc2cnc3c(c2)C(=O)N([C@H](C)CO)C[C@H](C)[C@H](CN(C)C(=O)C2CCOCC2)O3)c1	none (no result: T cruzi growth)
COc1ccc(NC(=O)N(C)C[C@H]2OCCCC[C@H](C)Oc3ccc(NC(=O)c4ccccc4)cc3C(=O)N([C@H](C)CO)C[C@H]2C)cc1	Pf Dd2 growth -95 (no result: T cruzi growth)
CCCNC(=O)[C@H]1[C@H](CO)[C@H]2Cn3c(ccc(-c4cccnc4)c3=O)[C@H]2N1CCC	none
C[C@@H]1CN([C@@H](C)CO)C(=O)Cc2cc(NC(=O)Nc3ccc(F)cc3)ccc2O[C@H]1CN(C)Cc1ccccc1	Pf Dd2 growth -85
C[C@H]1CN([C@@H](C)CO)C(=O)c2cccc(NC(=O)Nc3ccc(C(F)(F)F)cc3)c2O[C@H]1CN(C)S(C)(=O)=O	none (no result: T cruzi growth)
C[C@H]1CN([C@@H](C)CO)C(=O)c2cc(NC(=O)NC3CCCCC3)ccc2O[C@H]1CN(C)S(C)(=O)=O	none (no result: T cruzi growth)
C[C@@H]1CN([C@@H](C)CO)S(=O)(=O)c2ccc(-c3cccc(C(=O)N(C)C)c3)cc2O[C@H]1CN(C)Cc1ccc2c(c1)OCO2	Pf Dd2 growth -82 (no result: T cruzi growth)
COc1cccc(-c2ccc(C3[C@@H]4CN(Cc5cccc(F)c5)C[C@H]3N4)cc2)c1 (stereo partly drawn)	C diff HTS -98.5 (no result: T cruzi growth)

Bioassay records as filed in PubChem BioAssay.
